# Assay results taken from article PMC7862700, “An all-to-all approach to the identification of sequence-specific readers for epigenetic DNA modifications on cytosine”.
# Tests used:
# Assay in all cases: DAPPL (digital affinity profiling via proximity ligation, sequencing); 10 mM Tris-HCl pH 7.5, 50 mM NaCl, 1 mM DTT, 4% glycerol, room temperature, 30 min; GST-TFs on glutathione beads, 16-mer random dsDNA library, 0.1% formaldehyde crosslink after washing; high values mean tight binding
# FEV = target: T1, FEV (Homo sapiens, UniProt Q99581 1-238); details: protein: recombinant; tags: N-terminal GST; dsDNA, one strand shown
# T1 sequence: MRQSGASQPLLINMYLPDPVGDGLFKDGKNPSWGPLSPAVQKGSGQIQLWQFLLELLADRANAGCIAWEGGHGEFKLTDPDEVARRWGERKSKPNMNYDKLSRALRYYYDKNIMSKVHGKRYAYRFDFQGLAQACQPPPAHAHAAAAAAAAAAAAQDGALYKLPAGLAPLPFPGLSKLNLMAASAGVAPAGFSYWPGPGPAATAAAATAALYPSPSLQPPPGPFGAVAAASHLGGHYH
# Outline: (§1)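 After expression in yeast as GST fusions, human transcription factors were bound to glutathione beads, DNA-barcoded and mixed with a tag-only sample. The pools were incubated with 200 nmole of a 16-mer random double-stranded DNA library in Tris/NaCl/DTT/glycerol buffer (30 min, room temperature), washed and crosslinked with 0.1% formaldehyde. Proximity ligation with BsaI/T4 ligase ran for 1 h at 37 °C, before PCR amplification and sequencing on an Illumina NextSeq500. Binding signal is a hexamer's read frequency for a factor divided by its frequency for the tag-only sample.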
# ETV5 = ETV5 (Homo sapiens, UniProt P41161 1-510); details: protein: recombinant; tags: N-terminal GST; dsDNA, one strand shown
# Outline: as §1
# HSF1 = HSF1 (Homo sapiens, UniProt Q00613 1-529); details: protein: recombinant; tags: N-terminal GST; chain copies: 3; dsDNA, one strand shown
# Outline: as §1
# SPIC = target: T2, SPIC (Homo sapiens, UniProt Q8N5J4 1-248); details: protein: recombinant; tags: N-terminal GST; dsDNA, one strand shown
# T2 sequence: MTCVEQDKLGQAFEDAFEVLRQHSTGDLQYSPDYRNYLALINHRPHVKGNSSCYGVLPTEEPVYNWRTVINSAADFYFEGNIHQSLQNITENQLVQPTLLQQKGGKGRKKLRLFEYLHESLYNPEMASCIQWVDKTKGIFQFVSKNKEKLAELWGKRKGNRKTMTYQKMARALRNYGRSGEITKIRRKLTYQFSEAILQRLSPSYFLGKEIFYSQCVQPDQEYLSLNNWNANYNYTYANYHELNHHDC
# Outline: as §1
# ELF4 = ELF4 (Homo sapiens, UniProt Q99607 1-663); details: protein: recombinant; tags: N-terminal GST; dsDNA, one strand shown
# Outline: as §1
# ELK4 = target: T3, ELK4 (Homo sapiens, UniProt P28324-2 1-405); details: protein: recombinant; tags: N-terminal GST; dsDNA, one strand shown
# T3 sequence: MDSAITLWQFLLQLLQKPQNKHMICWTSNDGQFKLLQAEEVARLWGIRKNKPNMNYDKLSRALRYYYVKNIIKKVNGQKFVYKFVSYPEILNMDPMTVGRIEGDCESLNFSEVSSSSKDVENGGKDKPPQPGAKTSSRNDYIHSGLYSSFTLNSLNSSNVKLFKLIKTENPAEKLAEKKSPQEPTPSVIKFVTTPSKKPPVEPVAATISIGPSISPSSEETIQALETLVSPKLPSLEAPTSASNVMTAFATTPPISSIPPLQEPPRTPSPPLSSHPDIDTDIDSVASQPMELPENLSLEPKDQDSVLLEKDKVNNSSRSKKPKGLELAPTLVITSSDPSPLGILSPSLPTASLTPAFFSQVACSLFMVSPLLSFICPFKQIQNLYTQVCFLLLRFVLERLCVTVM
# Outline: as §1
# ETV2 = target: T4, ETV2 (Homo sapiens, UniProt O00321 1-342); details: protein: recombinant; tags: N-terminal GST; dsDNA, one strand shown
# T4 sequence: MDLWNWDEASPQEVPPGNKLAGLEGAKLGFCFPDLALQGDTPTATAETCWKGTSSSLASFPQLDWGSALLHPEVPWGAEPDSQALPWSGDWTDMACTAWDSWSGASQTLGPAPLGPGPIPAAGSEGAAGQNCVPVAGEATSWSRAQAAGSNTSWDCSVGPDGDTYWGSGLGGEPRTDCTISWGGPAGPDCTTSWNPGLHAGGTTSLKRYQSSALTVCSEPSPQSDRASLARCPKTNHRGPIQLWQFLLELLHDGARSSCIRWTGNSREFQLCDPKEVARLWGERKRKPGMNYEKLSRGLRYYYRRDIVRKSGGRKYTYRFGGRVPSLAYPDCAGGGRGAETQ
# Outline: as §1
# ELF3 = target: T5, ELF3 (Homo sapiens, UniProt P78545 1-371); details: protein: recombinant; tags: N-terminal GST; dsDNA, one strand shown
# T5 sequence: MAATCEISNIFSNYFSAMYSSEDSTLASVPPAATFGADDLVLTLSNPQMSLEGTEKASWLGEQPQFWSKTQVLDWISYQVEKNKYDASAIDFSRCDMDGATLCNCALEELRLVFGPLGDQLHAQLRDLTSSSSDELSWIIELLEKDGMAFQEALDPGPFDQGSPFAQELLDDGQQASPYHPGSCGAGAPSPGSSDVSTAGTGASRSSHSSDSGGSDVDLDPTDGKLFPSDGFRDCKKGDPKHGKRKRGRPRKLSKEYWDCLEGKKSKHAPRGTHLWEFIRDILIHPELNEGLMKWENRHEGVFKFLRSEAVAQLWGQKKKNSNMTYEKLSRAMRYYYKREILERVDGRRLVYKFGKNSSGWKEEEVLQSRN
# Outline: as §1
# CRX = CRX (Homo sapiens, UniProt O43186 1-299); details: protein: recombinant; tags: N-terminal GST; dsDNA, one strand shown
# Outline: as §1
# ETV1 = ETV1 (Homo sapiens, UniProt P50549 1-477); details: protein: recombinant; tags: N-terminal GST; dsDNA, one strand shown
# Outline: as §1
# ERF = target: T6, ERF (Homo sapiens, UniProt P50548 1-548); details: protein: recombinant; tags: N-terminal GST; dsDNA, one strand shown
# T6 sequence: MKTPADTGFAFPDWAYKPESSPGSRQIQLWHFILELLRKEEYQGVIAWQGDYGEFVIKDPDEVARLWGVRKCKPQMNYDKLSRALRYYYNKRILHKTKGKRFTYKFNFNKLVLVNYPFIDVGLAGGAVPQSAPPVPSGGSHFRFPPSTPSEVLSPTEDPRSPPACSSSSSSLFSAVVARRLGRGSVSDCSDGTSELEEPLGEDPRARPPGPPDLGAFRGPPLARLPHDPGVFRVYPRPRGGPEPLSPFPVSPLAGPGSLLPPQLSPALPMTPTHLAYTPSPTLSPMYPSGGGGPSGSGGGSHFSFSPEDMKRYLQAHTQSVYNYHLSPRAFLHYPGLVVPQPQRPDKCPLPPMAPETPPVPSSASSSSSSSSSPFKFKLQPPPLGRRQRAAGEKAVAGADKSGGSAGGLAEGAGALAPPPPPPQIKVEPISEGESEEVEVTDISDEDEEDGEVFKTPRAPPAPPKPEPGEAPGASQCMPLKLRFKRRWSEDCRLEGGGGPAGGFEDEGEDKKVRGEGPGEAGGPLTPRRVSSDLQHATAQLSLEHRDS
# Outline: as §1
# ETV3L = target: T7, ETV3L (Homo sapiens, UniProt Q6ZN32 1-361); details: protein: recombinant; tags: N-terminal GST; dsDNA, one strand shown
# T7 sequence: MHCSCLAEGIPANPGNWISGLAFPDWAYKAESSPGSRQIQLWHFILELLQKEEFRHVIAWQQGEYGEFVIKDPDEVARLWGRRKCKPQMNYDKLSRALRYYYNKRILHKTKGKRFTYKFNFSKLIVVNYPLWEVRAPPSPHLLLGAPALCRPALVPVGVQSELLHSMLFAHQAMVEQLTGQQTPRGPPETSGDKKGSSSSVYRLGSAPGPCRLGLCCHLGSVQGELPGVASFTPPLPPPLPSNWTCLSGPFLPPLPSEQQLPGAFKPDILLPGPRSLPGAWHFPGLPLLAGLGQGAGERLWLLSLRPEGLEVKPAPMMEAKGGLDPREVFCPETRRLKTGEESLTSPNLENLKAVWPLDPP
# Outline: as §1
# ETS2 = target: T8, ETS2 (Homo sapiens, UniProt P15036 1-469); details: protein: recombinant; tags: N-terminal GST; dsDNA, one strand shown
# T8 sequence: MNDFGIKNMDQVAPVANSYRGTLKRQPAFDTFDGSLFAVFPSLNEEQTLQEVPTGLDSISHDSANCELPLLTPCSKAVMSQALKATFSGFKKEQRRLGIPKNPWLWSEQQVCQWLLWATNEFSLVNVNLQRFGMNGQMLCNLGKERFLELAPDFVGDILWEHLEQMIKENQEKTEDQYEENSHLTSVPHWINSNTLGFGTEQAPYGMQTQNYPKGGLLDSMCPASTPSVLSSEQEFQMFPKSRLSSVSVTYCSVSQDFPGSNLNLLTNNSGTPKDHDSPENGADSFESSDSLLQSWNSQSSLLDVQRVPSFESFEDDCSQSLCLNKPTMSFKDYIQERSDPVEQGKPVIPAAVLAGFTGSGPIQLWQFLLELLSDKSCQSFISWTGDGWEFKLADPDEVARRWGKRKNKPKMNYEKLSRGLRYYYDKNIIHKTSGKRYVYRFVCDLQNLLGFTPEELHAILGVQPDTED
# Outline: as §1
# SPDEF = target: T9, SPDEF (Homo sapiens, UniProt O95238 1-335); details: protein: recombinant; tags: N-terminal GST; dsDNA, one strand shown
# T9 sequence: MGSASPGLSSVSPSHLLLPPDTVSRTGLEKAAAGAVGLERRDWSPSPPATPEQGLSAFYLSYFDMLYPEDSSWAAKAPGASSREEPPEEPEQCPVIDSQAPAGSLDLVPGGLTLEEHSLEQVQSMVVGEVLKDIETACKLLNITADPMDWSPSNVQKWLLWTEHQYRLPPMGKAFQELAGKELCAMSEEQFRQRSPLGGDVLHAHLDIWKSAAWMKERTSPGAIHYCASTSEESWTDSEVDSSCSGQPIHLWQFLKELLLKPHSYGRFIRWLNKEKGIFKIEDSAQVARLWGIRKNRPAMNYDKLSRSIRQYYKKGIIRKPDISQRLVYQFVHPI
# Outline: as §1
# ETV7 = target: T10, ETV7 (Homo sapiens, UniProt Q9Y603 1-341); details: protein: recombinant; tags: N-terminal GST; dsDNA, one strand shown
# T10 sequence: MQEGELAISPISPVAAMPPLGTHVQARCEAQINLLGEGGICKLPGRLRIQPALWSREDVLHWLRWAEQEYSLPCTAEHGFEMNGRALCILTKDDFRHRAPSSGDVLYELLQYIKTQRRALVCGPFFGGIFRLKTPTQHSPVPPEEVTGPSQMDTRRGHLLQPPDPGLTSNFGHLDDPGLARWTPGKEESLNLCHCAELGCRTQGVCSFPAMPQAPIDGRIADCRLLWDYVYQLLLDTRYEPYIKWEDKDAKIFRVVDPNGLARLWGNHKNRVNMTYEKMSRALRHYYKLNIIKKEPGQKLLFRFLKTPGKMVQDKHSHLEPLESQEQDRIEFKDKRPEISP
# Outline: as §1
# ELF5 = target: T11, ELF5 (Homo sapiens, UniProt Q9UKW6-2 1-255); details: protein: recombinant; tags: N-terminal GST; dsDNA, one strand shown
# T11 sequence: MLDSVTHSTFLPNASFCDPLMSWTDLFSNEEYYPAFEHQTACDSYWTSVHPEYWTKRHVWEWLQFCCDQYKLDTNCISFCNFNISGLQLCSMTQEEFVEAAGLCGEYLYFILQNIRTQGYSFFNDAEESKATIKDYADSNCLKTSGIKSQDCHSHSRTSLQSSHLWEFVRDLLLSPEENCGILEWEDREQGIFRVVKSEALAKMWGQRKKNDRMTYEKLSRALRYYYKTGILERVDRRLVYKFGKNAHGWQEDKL
# Outline: as §1
# ETV3 = target: T12, ETV3 (Homo sapiens, UniProt P41162-2 1-143); details: protein: recombinant; tags: N-terminal GST; dsDNA, one strand shown
# T12 sequence: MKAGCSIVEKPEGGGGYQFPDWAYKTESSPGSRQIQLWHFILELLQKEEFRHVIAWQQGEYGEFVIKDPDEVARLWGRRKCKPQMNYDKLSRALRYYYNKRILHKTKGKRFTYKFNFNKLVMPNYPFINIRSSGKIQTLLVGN
# Outline: as §1
# ETV6 = ETV6 (Homo sapiens, UniProt P41212 1-452); details: protein: recombinant; tags: N-terminal GST; dsDNA, one strand shown
# Outline: as §1
# Sequence of ETV5 (P41161 whole entry): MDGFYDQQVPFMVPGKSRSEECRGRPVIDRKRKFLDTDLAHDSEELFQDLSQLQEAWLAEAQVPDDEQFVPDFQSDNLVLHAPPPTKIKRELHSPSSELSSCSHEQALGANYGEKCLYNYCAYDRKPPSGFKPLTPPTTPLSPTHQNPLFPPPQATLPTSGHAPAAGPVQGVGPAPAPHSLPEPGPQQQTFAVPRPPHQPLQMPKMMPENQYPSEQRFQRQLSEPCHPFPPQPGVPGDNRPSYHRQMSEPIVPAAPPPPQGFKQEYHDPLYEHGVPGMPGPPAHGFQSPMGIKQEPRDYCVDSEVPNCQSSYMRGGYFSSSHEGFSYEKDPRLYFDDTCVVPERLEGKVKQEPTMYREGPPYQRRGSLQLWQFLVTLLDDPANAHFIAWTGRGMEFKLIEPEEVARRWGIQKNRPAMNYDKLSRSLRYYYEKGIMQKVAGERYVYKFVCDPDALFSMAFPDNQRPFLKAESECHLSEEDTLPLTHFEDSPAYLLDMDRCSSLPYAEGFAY
# Sequence of ELF4 (Q99607 whole entry): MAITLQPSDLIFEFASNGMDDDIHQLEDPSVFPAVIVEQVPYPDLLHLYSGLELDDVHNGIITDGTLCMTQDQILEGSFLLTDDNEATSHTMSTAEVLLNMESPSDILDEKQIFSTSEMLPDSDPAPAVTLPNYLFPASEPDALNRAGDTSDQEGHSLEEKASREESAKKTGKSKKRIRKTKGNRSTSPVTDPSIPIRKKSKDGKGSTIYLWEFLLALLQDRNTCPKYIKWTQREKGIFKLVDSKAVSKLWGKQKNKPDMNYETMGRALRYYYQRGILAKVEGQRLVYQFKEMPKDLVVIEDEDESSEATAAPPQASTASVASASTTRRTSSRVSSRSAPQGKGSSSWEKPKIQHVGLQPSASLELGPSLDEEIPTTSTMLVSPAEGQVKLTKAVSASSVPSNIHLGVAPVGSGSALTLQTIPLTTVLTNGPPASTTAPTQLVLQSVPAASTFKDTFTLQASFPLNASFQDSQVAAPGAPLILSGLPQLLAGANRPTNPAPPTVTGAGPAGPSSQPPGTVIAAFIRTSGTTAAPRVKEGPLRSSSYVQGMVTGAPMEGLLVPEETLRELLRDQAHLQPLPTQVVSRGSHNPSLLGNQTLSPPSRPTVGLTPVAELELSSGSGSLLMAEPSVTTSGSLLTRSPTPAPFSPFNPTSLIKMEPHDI
# Sequence of ETV1 (P50549 whole entry): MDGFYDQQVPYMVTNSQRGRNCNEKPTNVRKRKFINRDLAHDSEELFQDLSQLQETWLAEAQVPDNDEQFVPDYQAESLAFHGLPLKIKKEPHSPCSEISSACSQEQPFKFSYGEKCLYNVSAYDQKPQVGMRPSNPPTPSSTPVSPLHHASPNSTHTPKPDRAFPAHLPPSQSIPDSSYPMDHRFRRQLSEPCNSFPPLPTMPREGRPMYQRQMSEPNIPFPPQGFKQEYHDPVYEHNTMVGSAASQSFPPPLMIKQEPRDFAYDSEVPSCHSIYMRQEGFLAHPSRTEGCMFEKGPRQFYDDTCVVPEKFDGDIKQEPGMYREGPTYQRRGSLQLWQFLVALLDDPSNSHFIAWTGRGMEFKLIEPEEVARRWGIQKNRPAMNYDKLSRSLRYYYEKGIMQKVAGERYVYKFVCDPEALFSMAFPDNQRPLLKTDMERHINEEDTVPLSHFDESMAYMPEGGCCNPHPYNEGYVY
# Sequence of CRX (O43186 whole entry): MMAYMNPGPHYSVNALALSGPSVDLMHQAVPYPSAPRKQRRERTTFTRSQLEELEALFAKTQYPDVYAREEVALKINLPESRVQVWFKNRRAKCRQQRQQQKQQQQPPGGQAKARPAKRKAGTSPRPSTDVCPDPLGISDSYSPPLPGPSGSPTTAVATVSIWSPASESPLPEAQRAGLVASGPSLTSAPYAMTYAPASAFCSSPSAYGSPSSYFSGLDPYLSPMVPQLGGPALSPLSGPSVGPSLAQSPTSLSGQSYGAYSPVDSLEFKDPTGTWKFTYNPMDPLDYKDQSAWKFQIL
# Sequence of ETV6 (P41212 whole entry): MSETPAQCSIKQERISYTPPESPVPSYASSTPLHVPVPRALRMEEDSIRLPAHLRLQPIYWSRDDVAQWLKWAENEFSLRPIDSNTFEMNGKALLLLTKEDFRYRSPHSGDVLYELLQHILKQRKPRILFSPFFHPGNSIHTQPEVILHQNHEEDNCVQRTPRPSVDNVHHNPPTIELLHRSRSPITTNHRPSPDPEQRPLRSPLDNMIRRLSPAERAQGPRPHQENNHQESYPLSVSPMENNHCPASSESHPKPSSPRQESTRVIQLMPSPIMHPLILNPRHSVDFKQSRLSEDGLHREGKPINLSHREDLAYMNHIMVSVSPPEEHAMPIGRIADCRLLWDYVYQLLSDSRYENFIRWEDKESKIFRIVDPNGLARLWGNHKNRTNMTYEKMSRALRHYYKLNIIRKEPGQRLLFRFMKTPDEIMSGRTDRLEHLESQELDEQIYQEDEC
# Sequence of HSF1 (Q00613 whole entry): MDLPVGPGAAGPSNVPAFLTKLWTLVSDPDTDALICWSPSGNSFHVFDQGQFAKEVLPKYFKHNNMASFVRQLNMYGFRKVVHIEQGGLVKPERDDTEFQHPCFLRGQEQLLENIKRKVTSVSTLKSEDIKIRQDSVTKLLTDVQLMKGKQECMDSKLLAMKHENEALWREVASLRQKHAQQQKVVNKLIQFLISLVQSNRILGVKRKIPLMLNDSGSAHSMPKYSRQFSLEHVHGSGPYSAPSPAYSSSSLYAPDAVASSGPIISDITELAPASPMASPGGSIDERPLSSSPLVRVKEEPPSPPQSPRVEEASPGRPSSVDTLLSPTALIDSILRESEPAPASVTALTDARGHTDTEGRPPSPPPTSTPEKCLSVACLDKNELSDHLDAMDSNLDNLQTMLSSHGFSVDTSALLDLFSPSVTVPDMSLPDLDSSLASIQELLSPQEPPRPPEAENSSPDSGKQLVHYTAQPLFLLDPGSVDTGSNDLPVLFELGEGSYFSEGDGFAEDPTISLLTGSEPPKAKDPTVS
sequence,measurement,setting,value
TAGTAT,binding signal,FEV,"1.28 fold enrichment (6-mer frequency, TF over GST control)"
same,binding signal,ETV5,"1.33 fold enrichment (6-mer frequency, TF over GST control)"
same,binding signal,HSF1,"1.55 fold enrichment (6-mer frequency, TF over GST control)"
same,binding signal,SPIC,"1.43 fold enrichment (6-mer frequency, TF over GST control)"
same,binding signal,ELF4,"1.3 fold enrichment (6-mer frequency, TF over GST control)"
same,binding signal,ELK4,"1.31 fold enrichment (6-mer frequency, TF over GST control)"
same,binding signal,ETV2,"1.34 fold enrichment (6-mer frequency, TF over GST control)"
same,binding signal,ELF3,"1.3 fold enrichment (6-mer frequency, TF over GST control)"
same,binding signal,CRX,"1.68 fold enrichment (6-mer frequency, TF over GST control)"
same,binding signal,ETV1,"1.23 fold enrichment (6-mer frequency, TF over GST control)"
same,binding signal,ERF,"1.29 fold enrichment (6-mer frequency, TF over GST control)"
same,binding signal,ETV3L,"1.23 fold enrichment (6-mer frequency, TF over GST control)"
same,binding signal,ETS2,"1.27 fold enrichment (6-mer frequency, TF over GST control)"
same,binding signal,SPDEF,"1.15 fold enrichment (6-mer frequency, TF over GST control)"
same,binding signal,ETV7,"1.44 fold enrichment (6-mer frequency, TF over GST control)"
same,binding signal,ELF5,"1.25 fold enrichment (6-mer frequency, TF over GST control)"
same,binding signal,ETV3,"1.26 fold enrichment (6-mer frequency, TF over GST control)"
same,binding signal,ETV6,"1.29 fold enrichment (6-mer frequency, TF over GST control)"
